Source: PubChem BioAssay (NCATS)
Inconclusive results are not listed. Values without a mark were called inactive. Calls follow the shape of the dose curve; as a rule, active = well fitted curve in the direction sought with a large enough effect; inconclusive = small, poorly fitted or top-dose-only effect, or another doubt; inactive = no such curve, though single readings can be large; an effect the other way counts as inactive or inconclusive.

Biological target: Protein phosphatase 1D (Homo sapiens) (UniProt O15297)
Sequence (O15297 whole entry, looked up): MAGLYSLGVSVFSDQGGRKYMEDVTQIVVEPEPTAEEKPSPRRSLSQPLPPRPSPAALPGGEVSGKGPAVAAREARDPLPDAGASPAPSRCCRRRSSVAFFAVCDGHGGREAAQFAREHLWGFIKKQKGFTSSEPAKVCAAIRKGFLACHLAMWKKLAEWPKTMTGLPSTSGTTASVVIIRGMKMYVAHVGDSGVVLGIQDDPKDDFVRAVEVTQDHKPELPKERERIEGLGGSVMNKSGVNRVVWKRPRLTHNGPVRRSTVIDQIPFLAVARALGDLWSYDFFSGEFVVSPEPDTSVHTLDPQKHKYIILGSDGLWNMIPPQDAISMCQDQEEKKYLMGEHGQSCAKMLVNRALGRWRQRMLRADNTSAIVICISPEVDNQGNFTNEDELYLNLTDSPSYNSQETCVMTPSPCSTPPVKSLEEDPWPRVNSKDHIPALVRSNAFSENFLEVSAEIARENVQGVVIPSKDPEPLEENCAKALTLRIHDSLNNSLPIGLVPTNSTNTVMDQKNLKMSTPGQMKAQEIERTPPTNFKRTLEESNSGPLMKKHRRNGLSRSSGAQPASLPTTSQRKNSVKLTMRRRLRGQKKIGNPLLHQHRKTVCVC
Assay: RapidFire Mass Spectrometry qHTS Assay for Modulators of WT P53-Induced Phosphatase 1 (WIP1) (AID 1347424);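 also: amount of dephosphorylated VEPPL-S-QETFS peptide product formed by WIP1; plate controls were DMSO wells for no effect and GSK830371 inhibitor control at 10 µM for full effect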
Conditions: WIP1 dephosphorylation of phosphopeptide, RapidFire MS; series mostly up to 63 µM; activity change, negative = inhibition: at the top concentration
Procedure, shortened: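 10 nM WIP1 preincubated with compounds 1 hr at room temperature in pH 7.5 Tris buffer with 30 mM MgCl2, 1 mM TCEP; 2 uM VEPPL-pS-QETFS phosphopeptide for 5 min, formic acid quench; dephosphorylated product quantified by RapidFire MS against labelled standard.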

SMILES | activity change, negative = inhibition [%]
COC1=CC(=O)C[C@@H](C)[C@]12Oc1c(Cl)c(OC)cc(OC)c1C2=O | 9.41
CC[N+](CC)(CCNC(=O)C(=O)NCC[N+](CC)(CC)Cc1ccccc1Cl)Cc1ccccc1Cl | 10.9
OC[C@H]1O[C@H](O[C@]2(CCl)O[C@H](CCl)[C@@H](O)[C@@H]2O)[C@H](O)[C@@H](O)[C@H]1Cl | -0.722
Cc1c(C)n(CCN(C)C)c2ccc(C(=O)OCCN(C)C)cc12 | -17.3
O=C1[C@H]2CCCC[C@H]2C(=O)N1CCCCN1CCN(c2nsc3ccccc23)CC1 | -4.68
C[C@]12CCC(=O)C=C1CC[C@H]1[C@@H]3CC[C@](O)(C(=O)CO)[C@@]3(C)C[C@H](O)[C@@]12F | 7.34

Biological target: Protein phosphatase 1D (Homo sapiens) (UniProt O15297)
Assay: Rhodamine-PBP qHTS Assay for Modulators of WT P53-Induced Phosphatase 1 (WIP1) (AID 1347425); also: % of control where 0% means no effect
Conditions: recombinant WIP1, Rhodamine-PBP phosphate fluorescence, real-time; series mostly up to 57.5 µM; activity change, negative = inhibition: at the top concentration
Procedure, shortened: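 Read-out: Rhodamine-PBP fluorescence (ex 525/em 598 nm) for released Pi, read each minute for 11 min after adding 10 uM VEPPL-pS-QETFS; signal taken as f1 minus pre-substrate f0. Enzyme 5 nM WIP1 with 1 hr room-temperature compound preincubation.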

SMILES | activity change, negative = inhibition [%]
CCCCCCCCCCOCC(O)CN (stereo not given) | 19.4
C[C@]12CCC(=O)C=C1[C@@H]1C[C@@H]1[C@H]1[C@@H]3[C@@H]4C[C@@H]4[C@@]4(CCC(=O)O4)[C@@]3(C)CC[C@@H]12 | 17.8
CC(C)NC[C@@H](O)COc1cccc2ccccc12 | -8.15
CCCCC(CC)CN=C(N)NC(N)=NCCCCCCN=C(N)NC(N)=NCC(CC)CCCC (stereo not given) | -5.64
COc1cccc(CCc2ccccc2OCC(CN(C)C)OC(=O)CCC(=O)O)c1 (stereo not given) | 15.2
CN(C(=O)CN(CCO)CC(=O)N(C)C(C)(C)Cc1ccccc1)C(C)(C)Cc1ccccc1 | 24.6
CCCCCCCCCCCCCCCC[N+](C)(C)CCN(Cc1ccc(OC)cc1)c1ncccn1 | 13.8
CC(C)(C)CC(C)(C)c1ccc(OCCOCC[N+](C)(C)Cc2ccccc2)cc1 | 26
COc1ccc(/C=C/C(=O)c2ccc(OC)cc2OC)cc1 | 18.9
